# Source: PubChem BioAssay AID651768 (National Center for Advancing Translational Sciences (NCATS), 2012)
# Screen size: about 360,000 compounds; about 1,700 (0.47%) were called active. Inconclusive results (about 2%) are left out. Calls follow the shape of the dose curve; as a rule, active = well fitted inhibition curve with a large enough effect; inconclusive = small, poorly fitted or top-dose-only effect; inactive = no such curve, though single readings can be large or run the other way. What follows is part of a selection rich in actives, with near analogues and random picks from the rest. Where a call stands in place of a potency, no number is given.
# Biological target: Bifunctional 3'-5' exonuclease/ATP-dependent helicase WRN (Homo sapiens) (UniProt Q14191)
# Sequence (Q14191 whole entry, looked up): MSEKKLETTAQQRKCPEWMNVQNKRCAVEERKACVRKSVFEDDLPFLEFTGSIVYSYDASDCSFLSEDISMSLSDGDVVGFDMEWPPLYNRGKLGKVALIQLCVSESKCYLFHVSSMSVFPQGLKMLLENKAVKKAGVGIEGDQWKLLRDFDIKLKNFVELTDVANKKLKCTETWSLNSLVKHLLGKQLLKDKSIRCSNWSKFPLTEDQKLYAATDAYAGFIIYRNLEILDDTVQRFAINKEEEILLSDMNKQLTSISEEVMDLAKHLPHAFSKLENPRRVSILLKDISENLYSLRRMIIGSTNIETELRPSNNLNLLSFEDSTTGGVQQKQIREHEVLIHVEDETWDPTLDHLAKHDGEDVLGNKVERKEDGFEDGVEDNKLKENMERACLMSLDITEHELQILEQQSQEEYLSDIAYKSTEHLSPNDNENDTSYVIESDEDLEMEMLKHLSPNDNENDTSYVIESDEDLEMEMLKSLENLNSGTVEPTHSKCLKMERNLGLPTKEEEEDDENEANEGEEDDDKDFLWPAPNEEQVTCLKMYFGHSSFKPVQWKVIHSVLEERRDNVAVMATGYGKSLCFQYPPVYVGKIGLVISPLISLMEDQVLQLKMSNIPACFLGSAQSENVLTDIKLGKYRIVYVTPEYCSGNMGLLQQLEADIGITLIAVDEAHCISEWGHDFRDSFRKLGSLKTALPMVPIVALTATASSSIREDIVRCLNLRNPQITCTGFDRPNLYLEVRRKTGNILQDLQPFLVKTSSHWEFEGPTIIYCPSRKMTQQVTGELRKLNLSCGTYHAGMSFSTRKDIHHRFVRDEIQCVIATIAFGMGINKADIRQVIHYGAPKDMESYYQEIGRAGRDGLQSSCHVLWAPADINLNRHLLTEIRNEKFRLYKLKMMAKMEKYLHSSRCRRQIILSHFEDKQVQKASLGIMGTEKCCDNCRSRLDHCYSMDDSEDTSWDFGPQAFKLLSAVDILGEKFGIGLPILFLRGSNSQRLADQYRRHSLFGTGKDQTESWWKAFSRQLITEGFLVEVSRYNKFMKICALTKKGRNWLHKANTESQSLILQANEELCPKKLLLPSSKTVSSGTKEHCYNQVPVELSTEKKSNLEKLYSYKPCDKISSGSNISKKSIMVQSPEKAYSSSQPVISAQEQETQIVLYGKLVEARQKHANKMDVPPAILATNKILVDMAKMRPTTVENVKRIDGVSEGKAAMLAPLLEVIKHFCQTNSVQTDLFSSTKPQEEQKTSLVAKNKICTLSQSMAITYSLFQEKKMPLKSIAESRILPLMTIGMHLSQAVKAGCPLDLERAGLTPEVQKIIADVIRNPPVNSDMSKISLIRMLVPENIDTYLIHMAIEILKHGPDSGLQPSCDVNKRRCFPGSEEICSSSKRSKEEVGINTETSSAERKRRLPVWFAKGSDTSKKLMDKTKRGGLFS
# Experiment: qHTS for Inhibitors of WRN Helicase; also: nearly all actives have a fitted effect of over 55% in size
# Conditions: WRN helicase unwinding, fluorescent forked duplex, kinetic; series mostly up to 114 µM
# How it was run: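 Kinetic fluorescence helicase assay: unwinding of a quenched forked DNA duplex (100 nM final) with 2 mM ATP final raises red fluorescence (525/598 nm). Compounds sat 15 min at room temperature with 20 nM WRN beforehand.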
# Potency is read from the fitted curve at half-maximal effect.
SMILES,Potency,"activity change, negative = inhibition"
Cc1c(CC(=O)N2CCN(C(=O)C3COc4ccccc4O3)CC2)c(=O)oc2c(O)c(O)ccc12 (stereo unspecified),10 µM (active),–
O=C(CC[C@H]1O[C@@H](n2ccc(=O)[nH]c2=O)[C@H](O)[C@@H]1O)N[C@H](Cc1ccccc1)C(=O)NCCCN1CCCC1=O,inactive,–
CCCC(NCC(=O)Nc1ccccc1C(=O)NC1CC1)c1ccccc1 (stereo unspecified),inactive,–
C=C(C)C(=O)Nc1cccc(C2=NOC3(C2)C[C@H](C(N)=O)N(C(=O)C(c2ccccc2)c2ccccc2)C3)c1 (stereo partly specified),50.1 µM (active),–
O=C(O)C1C2C=CC(C2)C1C(=O)N1CCN(CCO)CC1 (stereo unspecified),inactive,–
CCOCCC(=O)Nc1ccc2c(c1)c(=O)n(C)n2-c1ccc2ccccc2c1,inactive,–
COc1cccc2c1C(=O)c1c(O)c3c(c(O)c1C2=O)CC(O)(C(C)=NNC(=O)c1ccc(Cl)c(Cl)c1)CC3OC1CC(N)C(O)C(C)O1 (stereo unspecified),31.6 µM (active),–
CCCC1(C(=O)OC)NC(c2ccco2)C2C(=O)N(C)C(=O)C21 (stereo unspecified),inactive,–
Cc1cccc(CN2CCN(C3CN(Cc4cn(Cc5cc(C)cc(C)c5)nn4)S(=O)(=O)C3)CC2)c1 (stereo unspecified),inactive,–
COc1cc(/C=N/NC(=O)c2cccnc2)ccc1OC(=O)c1cccc(Br)c1,inactive,–
COc1ccc(C(C)=O)cc1COC(=O)Cn1cnc2ccccc2c1=O,inactive,–
O=C(Nc1ccccc1Cl)/C(Cl)=C(\Cl)S(=O)c1ccccc1 (stereo unspecified),2.51 µM (active),–
CC(O)CN(Cc1ccc(Cl)cc1)CC(C)O (stereo unspecified),inactive,–
COc1cccc(/C=N/NC(=O)c2[nH]nc3c2CCc2ccccc2-3)c1O,25.1 µM (active),–
Cc1c(CCC(=O)O)c(=O)oc2c(C)c(OCc3ccccc3Cl)ccc12,–,-22.9% [at 11.6 µM] (inactive)
COc1cccc(NCCC(=O)c2cccc([N+](=O)[O-])c2)c1,inactive,–
S=c1[nH]nc(-c2ccco2)n1/N=C/c1ccc(Br)s1,inactive,–
NCCN1CCN2C(=O)CN(C(=O)c3ccccc3)CC12 (stereo unspecified),inactive,–
CC(=O)CSc1nc(CCc2ccccc2)c(C#N)c(=O)[nH]1,inactive,–
CN(C)NC(=O)C(NC(=O)c1ccc(N)cc1)C12CC3CC(CC(C3)C1)C2 (stereo unspecified),inactive,–
CCc1ccc(N(CC(=O)NCc2cccnc2)S(=O)(=O)c2ccccc2)cc1,inactive,–
CCC1(c2ccccc2)NC(=O)N(CC(=O)Nc2ccccc2C(=O)NC2CCCC2)C1=O (stereo unspecified),inactive,–
CCOC(=O)N1CCC(N2Cc3cccc(C(=O)Nc4ccc(S(=O)(=O)N(CC)CC)cc4)c3C2=O)CC1,inactive,–

SMILES,Potency,"activity change, negative = inhibition"
CC1=CC2=NC(=O)CC(C)(C(=O)N(CC(=O)NC(C)(C)C)Cc3ccccc3)N2C=C1 (stereo unspecified),inactive,–
N#Cc1ccc(-c2nc3c(Cl)cc(C(F)(F)F)cn3c2Cc2ccccc2C(F)(F)F)cc1,inactive,–
CCc1noc(C)c1C(=O)Oc1ccc(N(C)S(=O)(=O)c2ccc(C)c(C)c2)cc1,inactive,–
C/C=C(/C)C(=O)Nc1cccc(C2=NOC3(C2)C[C@@H](C(N)=O)N(C(=O)C2(C)CC2)C3)c1 (stereo partly specified),inactive,–
COC1=CCC2([N+](=O)[O-])CN(CC(=O)O)CC1([N+](=O)[O-])C2 (stereo unspecified),inactive,–
CCOC(=O)c1sc2nc(CSCC(=O)OCc3ccc(C(=O)OC)o3)[nH]c(=O)c2c1C,inactive,–
N#Cc1c(N2CCCCC2)nc(N)c2c(N)nc(SCC(=O)O)cc12,50.1 µM (active),–
O=C1C=CC(=O)N1c1ccc(N2CCCCC2)cc1,39.8 µM (active),–
COc1c(O)cc2oc(-c3ccc(O)c(O)c3)cc(=O)c2c1O,25.1 µM (active),–
COc1cc(OC)c(NC(=O)C2CCCN2C(=O)OCc2ccccc2)cc1Cl (stereo unspecified),inactive,–
COc1ccc(C)cc1NC(=O)CN(C)S(=O)(=O)c1ccc2c(c1)n(C)c(=O)c(=O)n2C,inactive,–
O=C(c1cccnc1)N(Cc1ccccc1)C(=O)c1cccnc1,inactive,–
CC(C)CCN1C(=O)c2ccc(C(=O)Nc3cccc(S(N)(=O)=O)c3)cc2C1=O,inactive,–
COc1ccc2ccn(C)c2c1,inactive,–
CCCCC(NS(=O)(=O)c1ccc(C)cc1)C(=O)Oc1ccc2c3c(c(=O)oc2c1)CCC3 (stereo unspecified),inactive,–
CCN(CC)C(=O)C1=C(C)N(Cc2ccc(OC)cc2)C(=O)C(CC(=O)NCc2ccco2)C1 (stereo unspecified),inactive,–
c1ccc(Cc2c(-c3ccco3)nc3c4ccccc4ccn23)cc1,inactive,–
Cc1cc(C)nc(S/C=C/C(=O)c2ccccc2)n1,inactive,–
O=C(C1CCN(CC2CCCCC2)CC1)N1CCCC1,inactive,–
O=C(CCN1CCc2ccccc2C(O)(c2ccccc2)C1)c1ccc2c(c1)OCCO2 (stereo unspecified),31.6 µM (active),–
CN(C(=O)COC(=O)Cc1ccccc1[N+](=O)[O-])C1CCS(=O)(=O)C1 (stereo unspecified),inactive,–
COc1ccc(CNC(=O)/C(C#N)=C/c2cccc(OC)c2OC)cc1,inactive,–
COC(=O)[C@@]1(Cc2ccc(OC)cc2)[C@H]2c3cc(C(=O)N4CCCC4)n(Cc4ccc(OC(F)(F)F)cc4)c3C[C@H]2CN1C(=O)c1ccccc1,inactive,–

SMILES,Potency,"activity change, negative = inhibition"
Cc1cc(C)n(CC(O)COc2ccc(C(C)(C)C)cc2)n1 (stereo unspecified),–,2.02% [at 11.6 µM] (inactive)
O=C(c1ccc(Cl)c(S(=O)(=O)N2CCCCCC2)c1)N1CCN(c2ccc(O)cc2)CC1,inactive,–
COc1cccc(CNC(=O)[C@@H]2CCCN2C(=O)[C@@H]2CCCN2C(=O)c2ccccc2)c1,inactive,–
Cc1ccc2c(NC(=O)C3CC3)cccc2n1,inactive,–
COC(=O)c1ccc(C(NC(=O)OCc2ccccc2)/C(C)=C/[C@@H](C)C(=O)NCc2ccc(OC)c(OC)c2)cc1 (stereo partly specified),inactive,–
C#CCOCCOCCOCCNc1nc(N2CCN(C(=O)C([C@@H](C)CC)n3cc(C(N)COC(=O)C(F)(F)F)nn3)CC2)nc(N2CCN(C(=O)[C@H](CCCCN)n3cc(C(N)CC(C)C)nn3)CC2)n1 (stereo partly specified),inactive,–
O=C(/C=C/Sc1ncn[nH]1)c1ccc(Cl)cc1,35.5 µM (active),–
O=C(CCCN1C(=O)c2cccc3cccc(c23)C1=O)N1CCN(Cc2ccc3c(c2)OCO3)CC1,inactive,–
CN(CCOc1ccc(CC2SC(=O)NC2=O)cc1)c1ccccn1 (stereo unspecified),inactive,–
COc1cc(OC)cc(C2=Cc3ccccc3C(CC(=O)c3ccco3)N2c2ccc(-c3cnc(OC)nc3)cc2)c1 (stereo unspecified),inactive,–
COCCN(Cc1cc2cc3c(cc2nc1Cl)OCO3)C(=O)c1cccc(C)c1,inactive,–
Cc1c(NC(=O)COC(=O)/C=C/c2cccc(F)c2)c(=O)n(-c2ccccc2)n1C,inactive,–
COc1cc2cc(CN(CCN3CCCC3)C(=O)Nc3ccccc3Cl)c(=O)[nH]c2cc1OC,inactive,–
COc1ccc(NC(=O)C(c2ccncc2)n2c(=O)c(-c3cc4ccccc4[nH]3)nc3ccccc32)cc1 (stereo unspecified),inactive,–
O=C(c1ccccc1)c1ccc(OC(=O)N2CCCC2)cc1,inactive,–
O=C(c1cc(C2CCCCN2S(=O)(=O)c2ccccc2)on1)N1CCOCC1 (stereo unspecified),inactive,–
COc1cccc(/C=N/Nc2ccc(S(=O)(=O)Nc3ccccc3C(=O)O)cc2[N+](=O)[O-])c1O,39.8 µM (active),–
CC1CN(C(=O)c2ccccc2NS(=O)(=O)c2cccc([N+](=O)[O-])c2)CC(C)O1 (stereo unspecified),inactive,–
Cc1cccc(C)c1-n1nnnc1C1(C)CCC(=O)N1CCOc1ccccc1 (stereo unspecified),inactive,–
CCCCCc1c(-c2ccc(OC)c(OC)c2)ncn1CCc1ccccc1OC,inactive,–
CS/C(=C\[N+](=O)[O-])Nc1ccc(C)cc1,inactive,–
c1ccc(-n2cccc2)c(N2CCCCC2)c1,inactive,–
CC(NC(=O)C(=O)NN=C1CCC(C(C)(C)C)CC1)c1ccccc1 (stereo unspecified),inactive,–

SMILES,Potency,"activity change, negative = inhibition"
CC(C(=O)Nc1ccc(O)c(C(=O)O)c1)N1C(=O)/C(=C/c2cccs2)SC1=S (stereo unspecified),–,-16.7% [at 11.6 µM] (inactive)
CCN(CC)CCOc1ccc2c(c1)C(=NNC(=O)c1ccccn1)c1cc(OCCN(CC)CC)ccc1-2,35.5 µM (active),–
C=CCN(N=Nc1cccc([N+](=O)[O-])c1)c1cccc([N+](=O)[O-])c1,inactive,–
C#CCOCCOCCOCCNc1nc(N2CCN(C(=O)[C@H](CCC(=O)O)n3cc(C(N)CO)nn3)CC2)nc(N2CCN(C(=O)[C@H](Cc3ccc(O)cc3)n3cc(C(N)[C@H](C)CC)nn3)CC2)n1 (stereo partly specified),inactive,–
O=C(CSC(=S)N1CCOCC1)c1cc(Br)cc(Br)c1O,56.2 µM (active),–
CN1CCN(C(=O)c2ccc(-c3cc4nc(NCc5cccnc5)n(C)c(=O)c4s3)cc2)CC1,inactive,–
COc1ccc2c(c1)c(=Cc1ccc(N(C)C)cc1)c1cc(-c3ccccc3)[n+](C)n12,28.2 µM (active),–
Nc1nc2ncccn2c1-c1ccccc1,inactive,–
N#CCSc1ccccc1NC(=O)CN1C(=O)NC(CCc2ccccc2)C1=O (stereo unspecified),inactive,–
CCCCSc1nnc2c(n1)OC=Nc1ccccc1-2,inactive,–
CC(=O)N(C1=C(Cl)C(=O)c2ccccc2C1=O)c1ccc(C(=O)O)cc1,35.5 µM (active),–
O=C(N/N=C/c1ccco1)c1ccc(NC(=O)C2CC2)cc1,inactive,–
CC(=O)c1ccc(NC(=O)C(C)N(C)CC(=O)Nc2ccccc2Cl)cc1 (stereo unspecified),inactive,–
COC(=O)[C@@]12C[C@@H](CC(=O)N3CCC(c4ccccc4)CC3)C(=O)N(Cc3ccccc3)C1=CCC(C)(C)C2,inactive,–
Cc1ccc(/C=C(\C#N)C(=O)Nc2cccc3ncccc23)o1,20 µM (active),–
Cc1cc2nc3n(c2cc1C)CC1CC(C(=O)NCCC(C)C)N(C)C31 (stereo unspecified),inactive,–
O=C1Nc2ccccc2NC(c2ccc3c(c2)OCO3)=C1N(Cc1ccc(F)cc1)C(=O)c1ccco1,inactive,–
O=C(c1ccccc1)c1cc(-c2ccccn2)c(N2CCOCC2)s1,inactive,–
CCCCOc1ccc(Cl)cc1CSc1nncn1N,inactive,–
O=C(COC(=O)CCCN1C(=O)c2cccc3cccc(c23)C1=O)NC1CCS(=O)(=O)C1 (stereo unspecified),inactive,–
C#CCOCCOCCOCCNc1nc(N2CCOCC2)nc(N2CCN(C(=O)[C@H](Cc3ccc(O)cc3)n3cc(CCO)nn3)CC2)n1,inactive,–
C[C@H](NC(=O)c1nc[nH]c1C(=O)N[C@@H](C)C(=O)OC(C)(C)C)C(=O)OC(C)(C)C,inactive,–
